This note sets out measurements from ChEMBL document CHEMBL1157539, “Thousands of chemical starting points for antimalarial lead identification” (Nature, 2010).

The Inhibition is the share of the control response that was lost under treatment.

SMILES strings stand for the structures.

The subject of the experiment is Plasmodium falciparum. The experiment is described as follows: GSK_TCMDC: Inhibition of Plasmodium falciparum Dd2 in whole red blood cells, using parasite LDH activity as an index of growth. Test compounds present at 2uM. It counts as functional.
`O=C(Nc1ccc(Cl)cc1)c1ccc(CN2CCCN(CC3CCCCC3)CC2)cc1.O=C(O)C(F)(F)F` gave an Inhibition of 42%. For `O=C(Nc1cccc(-c2cccc(-c3nc4cc(C(F)(F)F)ccc4[nH]3)c2)c1)Nc1ccc(F)c(F)c1F`, the Inhibition is 100%. As for `Cc1cc(NC(=O)Nc2ccc(Cl)cc2F)c2ccccc2n1`, the Inhibition is 71%. `CC(C)CCNC(=O)C1Cc2c([nH]c3cc(Br)ccc23)C2(CCN(Cc3ccccc3)CC2)N1` (stereo not drawn) yielded an Inhibition of 45%. In turn, `CN1C(=CC(=O)NC(=O)c2ccccc2)C(C)(C)c2ccccc21` came in with an Inhibition of 89%. In turn, `Cc1cccc2nc(-c3ccc(-c4cccc(NC(=O)CN5CCN(C)CC5)c4)s3)[nH]c12` displayed an Inhibition of 51%.

For the molecule `CC(=O)C=C1CC(=O)N(C[C@@H](O)[C@H]2O[C@@H]3OC(C)(C)O[C@@H]3[C@H]2O)c2ccccc2N1`, the Inhibition is 2%. Regarding `CO/C(=C\C=C\c1cc2cc(Cl)c(Cl)cc2[nH]1)C(=O)NCCCN1CCN(c2cccc(O)c2)CC1`, the Inhibition was determined as 100%.

Molecule `N=C(N)NCCCN(Cc1ccccc1)c1ccc(Cl)cc1.O=S(=O)(O)O` had an Inhibition of 98%. Consider `O=C(Nc1ccc(C(F)(F)F)cc1)NC1CCN(c2ccnc3ccccc23)CC1.O=C(O)C(F)(F)F`, for which the Inhibition was 62%. On to `CC(C)C[C@H](NC(=O)c1ccc(OCCN2CCOCC2)cc1)C(=O)N[C@H](/C=N/N(C)C(=O)c1ccccc1)CCc1ccccc1`, for which the Inhibition amounted to 72%. Molecule `Cc1ccc(C(=O)Nc2ccc(Nc3ccnc4cc(-c5ccncc5)ccc34)cc2O)cc1` returned an Inhibition of 100%. In the case of `CC(C)CC(C)NC(=O)C1Cc2c([nH]c3ccc(F)cc23)C2(CCN(Cc3ccccc3)CC2)N1` (stereo not drawn), the Inhibition was 49%.
